# Laboratory results as given in PubChem BioAssay (NCATS).
# A number with no mark means an inactive call. The call rests on the fitted dose curve; in most records, active means well fitted curve in the direction sought with a large enough effect; inconclusive means small, poorly fitted or top-dose-only effect, or another doubt; inactive means no such curve, though single readings can be large; an effect the other way counts as inactive or inconclusive.
# System: not listed separately
# Assay: Validation qHTS assay for inhibitors of Activation Induced Cytidine Deaminase (AID): UDG Counterscreen signal (AID 1347427); further: 0% is about no effect
# Conditions: biochemical UDG counterscreen, fluorescence signal; series mostly up to 115 µM; activity, negative = inhibition: at the top concentration
# How it was run: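 Counterscreen read of UDG activity (2 U/mL, 4/3x) in the FRET deamination format with AID (1 uM, 4/3x), DJC20/DJC23 substrates (250 nM, 4x), 4 h at room temperature. NaOH stop, fluorescence at 560 ex/665 em.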
row,Structure (SMILES),"activity, negative = inhibition"
1,CCC1(O)CC2CN(CCc3c([nH]c4ccccc34)[C@@](C(=O)OC)(c3cc4c(cc3OC)N(C)C3[C@]45CCN4CC=C[C@@](CC)([C@@H](OC(C)=O)[C@]3(O)C(=O)OC)[C@H]45)C2)C1 (stereo partly specified),5.04%
2,N#C/C(=C\c1ccc(O)c(O)c1)C(=O)NCCc1ccccc1,10.5%
3,Nc1nc2ccc(Cl)cc2c2nc(-c3ccco3)nn12,6.92%
4,C=C1C[C@@]23CC[C@H]4[C@@](C)(CCC[C@@]4(C)C(=O)OC4OC(CO)C(O)C(O)C4O)[C@@H]2CC[C@]1(OC1OC(CO)C(O)C(O)C1OC1OC(CO)C(O)C(O)C1O)C3 (stereo partly specified),-4.22%
5,S=C(S)N1CCCC1,-3.17%
6,CCC1(O)CC2CN(CCc3c([nH]c4ccccc34)[C@@](C(=O)OC)(c3cc4c(cc3OC)N(C=O)C3[C@]45CCN4CC=C[C@@](CC)([C@@H](OC(C)=O)[C@]3(O)C(=O)OC)[C@H]45)C2)C1 (stereo partly specified),13.6%
7,N#C/C(=C\c1ccc(O)c(O)c1)C(=O)NCCCNC(=O)/C(C#N)=C/c1ccc(O)c(O)c1,7.32%
8,CN(C)S(=O)(=O)c1ccc2c(c1)/C(=C/c1cc3c([nH]1)CCCC3)C(=O)N2,16.1%
9,COc1cc(/C=C(\C#N)C(=O)Nc2nnc(C(F)(F)F)s2)ccc1OCc1ccc(C(F)(F)F)cc1C(F)(F)F,-14.4%
10,CCCOC(=O)c1c(-c2ccccc2)nc(CC)c(C(=O)SCC)c1CCC,-3.02%
11,CNCCc1cnc(CCC(c2ccccc2)c2ccccc2)[nH]1,9.23%
12,O=c1[nH]c(=S)[nH]c(-c2ccccc2)c1Cc1c(O)ccc2ccccc12,8.3%
13,N#CC(=C(\N)Sc1ccccc1N)/C(C#N)=C(/N)Sc1ccccc1N,6.03%
14,CC(=O)SC1CC2=CC(=O)CC[C@]2(C)C2CC[C@@]3(C)C(CC[C@@]34CCC(=O)O4)C12 (stereo partly specified),9.45%
15,COc1cc([C@@H]2c3cc4c(cc3[C@H](O)C3COC(=O)[C@@H]32)OCO4)cc(OC)c1OC (stereo partly specified),12.3%
16,NC(C(=O)N[C@@H]1C(=O)N2C(C(=O)O)=C(Cl)CS[C@H]12)c1ccccc1 (stereo partly specified),12.4%
17,CCCCCCCCCCC(C)(C)C(=O)Nc1c(OC)cc(OC)cc1OC,-6.06%
18,O=C(O)/C=C/c1ccc(O)c(O)c1,2.7%

row,Structure (SMILES),"activity, negative = inhibition"
1,O=C(O)/C=C/c1cnc[nH]1,10.1%
2,N#Cc1cc2nc(O)c(O)nc2cc1[N+](=O)[O-],5.94%
3,C/C(=C\c1ccc(C(=O)O)cc1)c1ccc2c(c1)C(C)(C)CCC2(C)C,8.16%
4,C=CC1(C)CC(=O)C2(O)C(C)(O1)C(OC(C)=O)C(O)C1C(C)(C)CCC(O)C12C (stereo unspecified),13.1%
5,NC(=Nc1ccccc1)NC(=O)c1nc(Cl)c(N)nc1N,12%
6,O=c1cc(-c2ccccc2)[nH]c2nc(Cl)ccc12,11.5%
7,NC(N)=[N+]1CCc2ccccc2C1,12.2%
8,CNCCNS(=O)(=O)c1cccc2cnccc12,7.64%
9,CC#CCOC(=O)c1c(C)nc2sc3c(c2c1N)CCC(O)C3 (stereo unspecified),-3.78%
10,NC1CONC1=O (stereo unspecified),11.3%
11,O=C1NC(=O)c2cc(Nc3ccccc3)c(Nc3ccccc3)cc21,-9.03%
12,CC(C)(C)c1cc(/C=C(\C#N)C(N)=S)cc(C(C)(C)C)c1O,-6.04%
13,C[C@]12C=CC(=O)C=C1CC[C@@H]1C2=CC[C@]2(C)[C@@H](C(=O)CN3CCN(c4cc(N5CCCC5)nc(N5CCCC5)n4)CC3)CC[C@@H]12,-15.1%
14,CCCCCCCCCCCCCCCCCCOC[C@H](COP(=O)([O-])OCC[N+](C)(C)C)OC,8.89%
15,C[C@@]1(C2CCCC2)Cc2cc(OCC(=O)O)c(Cl)c(Cl)c2C1=O,8.91%
16,Nn1nnc2ccccc21,14.8%
17,NC1C=CC=C(C(=O)O)C1 (stereo unspecified),9.02%
18,C=CCN1CCc2c(cc(O)c(O)c2Br)[C@@H](c2ccccc2)C1,-4.16%

# Biological target: Single-stranded DNA cytosine deaminase (Homo sapiens) (UniProt Q9GZX7)
# Assay: Validation qHTS assay for inhibitors of Activation Induced Cytidine Deaminase (AID): AID signal (AID 1347429); further: on the % scale 0 is the no-effect control and ±100 the full control effect
# Conditions: Recombinant AID, FRET ssDNA deamination with UDG, fluorescence; series mostly up to 115 µM; activity change, negative = inhibition: at the top concentration
# How it was run: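 FRET deamination assay: 1 uM AID (4/3x stock) with UDG, compound up to 114 uM, then 250 nM DJC20/DJC23 substrate (4x stock) for 4 hr at room temperature. NaOH added, 30 min; fluorescence read 540/590 nm.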
# Sequence of Single-stranded DNA cytosine deaminase (Homo sapiens) (Q9GZX7 whole entry, looked up): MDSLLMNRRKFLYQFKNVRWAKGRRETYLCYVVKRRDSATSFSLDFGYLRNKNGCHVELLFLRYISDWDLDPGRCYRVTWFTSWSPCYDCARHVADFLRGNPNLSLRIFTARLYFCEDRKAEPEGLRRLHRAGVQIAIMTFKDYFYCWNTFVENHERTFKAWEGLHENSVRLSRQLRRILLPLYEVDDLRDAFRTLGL
row,Structure (SMILES),"activity change, negative = inhibition"
1,CCC1(O)CC2CN(CCc3c([nH]c4ccccc34)[C@@](C(=O)OC)(c3cc4c(cc3OC)N(C)C3[C@]45CCN4CC=C[C@@](CC)([C@@H](OC(C)=O)[C@]3(O)C(=O)OC)[C@H]45)C2)C1 (stereo partly specified),15.6%
2,N#C/C(=C\c1ccc(O)c(O)c1)C(=O)NCCc1ccccc1,8.54%
3,Nc1nc2ccc(Cl)cc2c2nc(-c3ccco3)nn12,73%
4,C=C1C[C@@]23CC[C@H]4[C@@](C)(CCC[C@@]4(C)C(=O)OC4OC(CO)C(O)C(O)C4O)[C@@H]2CC[C@]1(OC1OC(CO)C(O)C(O)C1OC1OC(CO)C(O)C(O)C1O)C3 (stereo partly specified),-3.18%
5,S=C(S)N1CCCC1,-0.287%
6,CCC1(O)CC2CN(CCc3c([nH]c4ccccc34)[C@@](C(=O)OC)(c3cc4c(cc3OC)N(C=O)C3[C@]45CCN4CC=C[C@@](CC)([C@@H](OC(C)=O)[C@]3(O)C(=O)OC)[C@H]45)C2)C1 (stereo partly specified),17%
7,N#C/C(=C\c1ccc(O)c(O)c1)C(=O)NCCCNC(=O)/C(C#N)=C/c1ccc(O)c(O)c1,-11%
8,CCCOC(=O)c1c(-c2ccccc2)nc(CC)c(C(=O)SCC)c1CCC,-3.14%
9,CNCCc1cnc(CCC(c2ccccc2)c2ccccc2)[nH]1,32.8%
10,O=c1[nH]c(=S)[nH]c(-c2ccccc2)c1Cc1c(O)ccc2ccccc12,-1.55%
11,N#CC(=C(\N)Sc1ccccc1N)/C(C#N)=C(/N)Sc1ccccc1N,38%
12,CC(=O)SC1CC2=CC(=O)CC[C@]2(C)C2CC[C@@]3(C)C(CC[C@@]34CCC(=O)O4)C12 (stereo partly specified),17.3%
13,COc1cc([C@@H]2c3cc4c(cc3[C@H](O)C3COC(=O)[C@@H]32)OCO4)cc(OC)c1OC (stereo partly specified),17.3%
14,NC(C(=O)N[C@@H]1C(=O)N2C(C(=O)O)=C(Cl)CS[C@H]12)c1ccccc1 (stereo partly specified),57.2%
15,CCCCCCCCCCC(C)(C)C(=O)Nc1c(OC)cc(OC)cc1OC,-5.87%
16,O=C(O)/C=C/c1ccc(O)c(O)c1,77.1%
17,O=C(O)/C=C/c1cnc[nH]1,20.9%
18,N#Cc1cc2nc(O)c(O)nc2cc1[N+](=O)[O-],21.8%

row,Structure (SMILES),"activity change, negative = inhibition"
1,C/C(=C\c1ccc(C(=O)O)cc1)c1ccc2c(c1)C(C)(C)CCC2(C)C,-11.8%
2,C=CC1(C)CC(=O)C2(O)C(C)(O1)C(OC(C)=O)C(O)C1C(C)(C)CCC(O)C12C (stereo unspecified),14.7%
3,NC(=Nc1ccccc1)NC(=O)c1nc(Cl)c(N)nc1N,-11.3%
4,O=c1cc(-c2ccccc2)[nH]c2nc(Cl)ccc12,74%
5,NC(N)=[N+]1CCc2ccccc2C1,11.7%
6,CNCCNS(=O)(=O)c1cccc2cnccc12,75.2%
7,CC#CCOC(=O)c1c(C)nc2sc3c(c2c1N)CCC(O)C3 (stereo unspecified),0.851%
8,NC1CONC1=O (stereo unspecified),23.8%
9,O=C1NC(=O)c2cc(Nc3ccccc3)c(Nc3ccccc3)cc21,-3.16%
10,CC(C)(C)c1cc(/C=C(\C#N)C(N)=S)cc(C(C)(C)C)c1O,258%
11,C[C@]12C=CC(=O)C=C1CC[C@@H]1C2=CC[C@]2(C)[C@@H](C(=O)CN3CCN(c4cc(N5CCCC5)nc(N5CCCC5)n4)CC3)CC[C@@H]12,24.4%
12,CCCCCCCCCCCCCCCCCCOC[C@H](COP(=O)([O-])OCC[N+](C)(C)C)OC,15%
13,C[C@@]1(C2CCCC2)Cc2cc(OCC(=O)O)c(Cl)c(Cl)c2C1=O,4.82%
14,Nn1nnc2ccccc21,16%
15,NC1C=CC=C(C(=O)O)C1 (stereo unspecified),13.2%
16,C=CCN1CCc2c(cc(O)c(O)c2Br)[C@@H](c2ccccc2)C1,15.7%
17,O=c1cc(O)cc(/C=C/c2ccc(O)c(O)c2)o1,37.7%
